Hits are enriched below; roughly 3.8% of the tested compounds scored in any of these assays.
Nrf2 activator – qHTS of Nrf2 Activators | hit rate 0.31% among 410,000 | Potency, µM (series often up to 46.1 µM), without a hit: at the top dose activation, most hits filed as activators | AID 624171, 2012 | AREc32 ARE-luciferase reporter (MCF7-derived line), luminescence, 24 h; note: % of control where 0% means no effect; nearly all actives have a fitted effect of over 65% in size
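Each well held 1000 AREc32 cells, which were incubated with compound for 24 hr at 37 deg C after overnight attachment, and ARE reporter activity was quantified by firefly luciferase luminescence.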
IDH1 R132H inh – qHTS for Inhibitors of mutant isocitrate dehydrogenase 1 (IDH1): qHTS; IDH1-R132H enzyme, NADPH consumption, diaphorase/resazurin fluorescence; Potency, µM (top dose mostly 76.6 µM), for the others: at the highest dose activity change, negative = inhibition, actives largely listed as inhibitors; hit rate 0.093% among 390,000; AID 602179, 2012; Isocitrate dehydrogenase [NADP] cytoplasmic (Homo sapiens), O75874; note: % is set by controls: 0 for no effect and ±100 for the full control effect; nearly all actives have a fitted effect of over 65% in size
Target sequence (O75874 whole entry R132H, stated change not applied): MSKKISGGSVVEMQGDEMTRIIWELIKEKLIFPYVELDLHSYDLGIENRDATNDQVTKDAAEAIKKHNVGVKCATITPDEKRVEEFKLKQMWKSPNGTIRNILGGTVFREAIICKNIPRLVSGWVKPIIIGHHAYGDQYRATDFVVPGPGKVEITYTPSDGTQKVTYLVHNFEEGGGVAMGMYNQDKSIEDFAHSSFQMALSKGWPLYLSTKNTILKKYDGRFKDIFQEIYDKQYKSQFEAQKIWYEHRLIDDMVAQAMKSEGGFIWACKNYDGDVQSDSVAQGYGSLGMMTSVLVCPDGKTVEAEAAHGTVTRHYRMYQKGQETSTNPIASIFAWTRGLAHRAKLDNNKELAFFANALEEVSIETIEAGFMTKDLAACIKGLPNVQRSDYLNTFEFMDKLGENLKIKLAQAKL
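IDH1-R132H (0.5 ug/mL) preincubated 30 min with compound, then NADPH (0.016 mM) and alpha-KG (2 mM) added; 80 min at RT, pH 7.5. Remaining NADPH coupled via diaphorase/resazurin to fluorescence (540/590 nm); concentration-response curves normalized to no-enzyme control.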
Nrf2 block – Nrf2 qHTS screen for inhibitors. A549 ARE-Fluc reporter, luciferase luminescence, 18-24 h. Potency, µM (titrated, usually from 46 µM), for inactives: top-dose activity change, negative = inhibition, hits mostly inhibitors. hit rate 2.1% among 360,000. AID 504444, 2011; note: % is set by controls: 0 for no effect and ±100 for the full control effect; nearly all actives have a fitted effect of over 60% in size
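In this cell-based qHTS, ARE-driven firefly luciferase in A549 cells reports Nrf2 activity; the luminescent signal after BugLite lysis is the measured value, with a prior CellTiter-Fluor read for cell health.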
ELG1 DNA repair – qHTS screen for small molecules that inhibit ELG1-dependent DNA repair in human embryonic kidney (HEK293T) cells expressing luciferase-tagged ELG1. HEK293T ELG1-luciferase reporter, luminescence, 16 h; DNA damage induced by 5-fluorouridine. Potency, µM (top dose mostly 46.1 µM), for inactives: at the highest dose activity change, negative = inhibition, hits mostly inhibitors. hit rate 2.3% among 330,000; note: % is set by controls: 0 for no effect and ±100 for the full control effect; nearly all actives have a fitted effect of over 55% in size
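In this reporter screen, reduction of luminescence relative to DMSO vehicle indicated activity. Compounds and 5-fluorouridine were added together to 2,000 cells per well, incubated for 16 hr at 37 °C, then developed with ONE-Glo.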
A549 viability – Nrf2 qHTS screen for inhibitors: counterscreen for cytotoxicity; A549 ARE-Fluc cells, CellTiter-Fluor viability, 18-24 h; Potency, µM (highest dose often 46 µM), for inactives: at the top dose activity change, negative = cytotoxicity, hits mostly inhibitors; hit rate 0.16% among 390,000; note: % is set by controls: 0 for no effect and ±100 for the full control effect
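A549 ARE_Fluc cells in 5% FBS OPTI-MEM were exposed to compounds in concentration-response for 18-24 h at 37 deg C. Viability was read by CellTiter-Fluor fluorescence (Ex 405/Em 525) after 30 min, before the luciferase read.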
An asterisk follows results filed as active. Calls come from the whole dose curve; as a rule, active = well fitted curve in the direction sought with a large enough effect; inconclusive = small, poorly fitted or top-dose-only effect, or another doubt; inactive = no such curve, though single readings can be large; an effect the other way counts as inactive or inconclusive. Potency is the fitted concentration of half-maximal effect.

Screening CCN(CC(=O)Nc1cccc(OC)c1)c1ncnc2sc(C)c(C)c12 returned Nrf2 activator 2.9%, IDH1 R132H inh 11.4%, Nrf2 block 20.6µM*, ELG1 DNA repair inconclusive and A549 viability -6.0%.
Screening O=C1CCc2cc(S(=O)(=O)Nc3cccc(C(F)(F)F)c3)ccc2N1 returned Nrf2 block inconclusive and A549 viability -2.6%.
`Nc1c2ccccc2nc2ccccc12` gave Nrf2 activator -2.0%, IDH1 R132H inh 9.2%, Nrf2 block 20.6µM*, ELG1 DNA repair inconclusive and A549 viability inconclusive.
For Cc1cc(C(=O)NNS(=O)(=O)c2ccc(C(C)(C)C)cc2)nn1C(C)(C)C the results were Nrf2 activator 0.2%, IDH1 R132H inh inconclusive, Nrf2 block -0.8%, ELG1 DNA repair -4.3% and A549 viability 0.7%.
For COc1ccc(S(=O)(=O)N2CCCCC2)cc1NC(=O)C1COc2ccccc2O1 (stereo not drawn) the results were Nrf2 activator 2.0%, IDH1 R132H inh 3.2%, Nrf2 block -26.2%, ELG1 DNA repair 18.3µM* and A549 viability 6.0%.
COc1ccccc1NS(=O)(=O)c1cc(NC(=O)c2ccncc2)ccc1N1CCCC1 was read as Nrf2 activator 2.0%, IDH1 R132H inh 2.8%, Nrf2 block 20.6µM*, ELG1 DNA repair inconclusive and A549 viability -16.3%.
O=C(NC1CCCC1)C(c1ccccc1)N(Cc1ccc2c(c1)OCO2)C(=O)Cc1cccs1 (stereo not drawn) was read as Nrf2 activator 0.0%, IDH1 R132H inh 1.1%, Nrf2 block -23.3%, ELG1 DNA repair inconclusive and A549 viability -14.5%.
CCc1cccc(NC(=O)CN2C(=O)COc3ccc(S(=O)(=O)Nc4ccccc4)cc32)c1 was read as Nrf2 activator 1.3%, IDH1 R132H inh -16.2%, Nrf2 block -18.7% and A549 viability 2.3%.
Screening O=C1CCCC2=C1C1(CCCOC1)N=C(Nc1nc3ccccc3o1)N2 (stereo not drawn) returned Nrf2 block inconclusive and A549 viability 1.5%.
CCCOc1ccc(/C=N/NC(=O)CSCc2ccc([N+](=O)[O-])cc2)cc1OCC was read as Nrf2 activator 2.5%, IDH1 R132H inh 2.1%, Nrf2 block 5.7%, ELG1 DNA repair 23.1µM* and A549 viability -4.9%.
For Cc1cc(NC(=O)c2ccc(Cl)c(S(=O)(=O)N3CCCCC3)c2)no1 the results were Nrf2 activator -0.2%, IDH1 R132H inh 1.6%, Nrf2 block 23.1µM*, ELG1 DNA repair inconclusive and A549 viability -16.4%.
For Cc1cc(OCc2cc(C(=O)N3CCN(C)C(=O)[C@@H]3C)no2)cc(C)c1Cl the results were Nrf2 activator 0.5%, IDH1 R132H inh -5.6%, Nrf2 block 20.6µM*, ELG1 DNA repair -15.4% and A549 viability -9.8%.
`O=C(CNC(=O)C1CCCCC1)OCC(=O)c1ccc([N+](=O)[O-])cc1` gave Nrf2 block inconclusive and A549 viability -1.7%.
Cc1nc2nc(NCc3ccc(Br)cc3)[nH]n2c(=O)c1Cc1ccccc1 was read as Nrf2 activator -0.1%, IDH1 R132H inh 19.8%, Nrf2 block inconclusive and A549 viability -0.7%.
Cc1ccc2[nH]c3c(N4CCCCCC4)ncnc3c2c1 was read as ELG1 DNA repair 10.3µM*.
For C=CCOc1ccc(CN(C)c2ccc(S(=O)(=O)N3CCN(C)CC3)cc2[N+](=O)[O-])cc1 the results were Nrf2 activator 3.7%, IDH1 R132H inh 1.3%, Nrf2 block -10.8%, ELG1 DNA repair -15.3% and A549 viability 1.8%.
c1ccc(CCNc2nc(-c3ccccn3)nc3ccccc23)cc1 was read as Nrf2 activator 0.0%, IDH1 R132H inh -1.3%, Nrf2 block 10.3µM*, ELG1 DNA repair 4.11µM* and A549 viability inconclusive.
c1coc(CSc2ncnc3c2oc2ccccc23)c1 was read as Nrf2 activator 4.47µM*, IDH1 R132H inh 3.0%, Nrf2 block inconclusive, ELG1 DNA repair inconclusive and A549 viability 2.0%.
`COc1ccc(CCNc2oc(COc3ccccc3F)nc2C#N)cc1OC` gave Nrf2 activator 3.5%, IDH1 R132H inh 4.2%, Nrf2 block inconclusive, ELG1 DNA repair 23.1µM* and A549 viability -6.0%.
For CCOc1cc(C(N)=O)cc(Br)c1OC the results were Nrf2 activator 0.3%, IDH1 R132H inh 9.9%, Nrf2 block inconclusive, ELG1 DNA repair 5.17µM* and A549 viability 9.9%.
COc1ccc(NC(=O)c2cccs2)cc1 was read as Nrf2 activator 3.5%, IDH1 R132H inh 5.7%, Nrf2 block inconclusive, ELG1 DNA repair inconclusive and A549 viability 1.8%.
`CCOC(=O)c1c(C)[nH]c(CCC(=O)Nc2c(C)cccc2CC)c1C` gave Nrf2 activator 3.5%, IDH1 R132H inh -5.1% and A549 viability -12.4%.
`CCOc1ccc(NS(=O)(=O)c2cc(NC(=O)c3ccc(C)cc3)ccc2Cl)cc1` gave Nrf2 activator 0.2%, IDH1 R132H inh -3.2%, Nrf2 block inconclusive, ELG1 DNA repair 6.51µM* and A549 viability inconclusive.
`COc1cccc2cc(-c3cc(=O)oc4cc(C)c(OCC(C)=O)cc34)oc12` gave Nrf2 activator 0.4%, IDH1 R132H inh 0.0%, Nrf2 block -2.1%, ELG1 DNA repair 5.17µM* and A549 viability 3.6%.
`Cc1cc2c(s1)c1cnn(Cc3ccc(C(F)(F)F)cc3)c(=O)c1n2C` gave Nrf2 block 15.4% and A549 viability -4.0%.
Screening COc1ccccc1C1c2[nH]c3ccccc3c2C[C@H]2C(=O)N(C3CCN(Cc4ccccc4)CC3)CC(=O)N12 (stereo partly drawn) returned Nrf2 activator 5.9%, IDH1 R132H inh -2.8%, Nrf2 block -10.8%, ELG1 DNA repair 23.1µM* and A549 viability inconclusive.
For Fc1cccc(Cl)c1CNCCSc1nnnn1-c1ccccc1 the results were Nrf2 activator 3.3%, IDH1 R132H inh -5.5%, Nrf2 block 9.3% and A549 viability 7.3%.
O=C(NCc1cccnc1)c1cc(Sc2ccc(F)cc2F)nc2ccccc12 was read as Nrf2 activator 6.4%, IDH1 R132H inh 5.7%, Nrf2 block inconclusive, ELG1 DNA repair 20.6µM* and A549 viability -3.3%.
O=C(/C=C/c1ccccc1Br)c1ccc2c(c1)OCO2 was read as Nrf2 activator inconclusive, IDH1 R132H inh 10.9%, Nrf2 block inconclusive, ELG1 DNA repair inconclusive and A549 viability 7.7%.

High-throughput results from PubChem BioAssay.
